A selection: hits, their analogues and other compounds. The true share with any hit is near 11%.
hNpr1 antagonist – Natriuretic polypeptide receptor (hNpr1) antagonism - Primary qHTS; Atrial natriuretic peptide receptor 1 (Homo sapiens), P16066; HEK293 hNpr1 GloSensor cGMP, ANP-stimulated luminescence; Potency, µM (titrated, usually from 46.3 µM), for inactives: at the highest dose activity change, negative = inhibition, hits mostly inhibitors; hit rate 1.6% among 76,000; AID 1347048, 2019; note: % is set by controls: 0 for no effect and ±100 for the full control effect; nearly all actives have a fitted effect of over 60% in size
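HEK293 cells stably expressing human Npr1 and cGMP GloSensor pGS-40F, loaded 2 h with 2% GloSensor reagent, given compound 30 min at room temperature. Luminescence read before and 20 min after 0.1 nM hNppA.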
3T3 cytotox – Cytotoxic Profiling in NIH 3T3 Cell Line of Diverse Libraries Using Quantitative High-Throughput Screening. NIH 3T3 viability, CellTiter-Glo ATP luminescence, 48-72 h. hit rate 4.3% among 94,000. Potency, µM (highest dose often 96.7 µM), for inactives: at the highest dose activity change, negative = cytotoxicity, hits mostly inhibitors. AID 1345082, 2018; active = well fitted curve in the direction sought with a large enough effect; inconclusive = small, poorly fitted or top-dose-only effect, or another doubt; inactive = no such curve, though single readings can be large; an effect the other way counts as inactive or inconclusive; note: % is set by controls: 0 for no effect and ±100 for the full control effect; nearly all actives have a fitted effect of over 55% in size
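Viability of NIH 3T3 cells after 48 or 72 hr compound treatment at 37 °C was assessed by CellTiter-Glo, with luminescence imaged following a 10 min room-temperature step.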
HEK293 tox – Cytotoxic Profiling in HEK 293 Cell Line of Diverse Libraries Using Quantitative High-Throughput Screening; HEK 293 viability, ATP luminescence (CellTiter-Glo), 48-72 h; AID 1345083, 2018; Potency, µM (series often up to 115 µM), for inactives: at the highest dose activity change, negative = cytotoxicity, usual class: inhibitors; hit rate 6.6% among 94,000; active = well fitted curve in the direction sought with a large enough effect; inconclusive = small, poorly fitted or top-dose-only effect, or another doubt; inactive = no such curve, though single readings can be large; an effect the other way counts as inactive or inconclusive; note: % is set by controls: 0 for no effect and ±100 for the full control effect; nearly all actives have a fitted effect of over 60% in size
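HEK 293 seeded at 250 cells/well receive compound via pintool. After 48 or 72 hr at 37 degree Celsius, 5% CO2 and 95% humidity, CellTiter-Glo is dispensed and luminescence read following 10 min at room temperature.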
Luciferase inh – Firefly luciferase inhibition profiling of diverse chemical library using quantitative high-throughput screening | Luciferin 4-monooxygenase (Photinus pyralis), P08659 | purified P. pyralis luciferase, luminescence, biochemical | Potency, µM (series often up to 115 µM), actives largely listed as inhibitors | hit rate 2.5% among 76,000 | AID 1347043, 2019; active = well fitted curve in the direction sought with a large enough effect; inconclusive = small, poorly fitted or top-dose-only effect, or another doubt; inactive = no such curve, though single readings can be large; an effect the other way counts as inactive or inconclusive; note: % is set by controls: 0 for no effect and ±100 for the full control effect; nearly all actives have a fitted effect of over 65% in size
Target sequence (P08659 whole entry, looked up): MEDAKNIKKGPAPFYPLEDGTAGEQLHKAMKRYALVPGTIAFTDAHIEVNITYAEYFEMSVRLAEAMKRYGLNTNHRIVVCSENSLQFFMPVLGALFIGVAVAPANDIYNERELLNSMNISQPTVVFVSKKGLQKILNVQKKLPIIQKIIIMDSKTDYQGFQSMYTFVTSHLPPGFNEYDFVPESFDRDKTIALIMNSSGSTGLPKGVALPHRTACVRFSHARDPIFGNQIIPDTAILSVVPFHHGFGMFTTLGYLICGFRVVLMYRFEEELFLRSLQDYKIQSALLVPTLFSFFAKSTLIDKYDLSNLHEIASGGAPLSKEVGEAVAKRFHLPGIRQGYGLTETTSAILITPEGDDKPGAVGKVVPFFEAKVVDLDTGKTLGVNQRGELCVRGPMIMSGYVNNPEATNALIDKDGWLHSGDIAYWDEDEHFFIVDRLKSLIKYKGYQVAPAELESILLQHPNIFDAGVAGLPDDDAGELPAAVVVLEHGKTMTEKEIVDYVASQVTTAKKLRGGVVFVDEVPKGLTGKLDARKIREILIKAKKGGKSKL
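Biochemical qHTS: compound (6-point titration) added to 10uM D-luciferin plus 10uM ATP in Tris acetate pH 7.5 buffer with Mg, Tween-20 and BSA, then purified enzyme at 10nM; light output imaged.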
Npr1 antag conf – Natriuretic polypeptide receptor (hNpr1) antagonism - Confirmation; shares compounds with hNpr1 antagonist; HEK293 hNpr1 cGMP GloSensor luminescence, ANP-stimulated; Potency, µM (titrated, usually from 57.6 µM), without a hit: at the highest dose activity change, negative = inhibition, usual class: inhibitors; hit rate 76% among 1,400; AID 1347044, 2019; note: nearly all actives have a fitted effect of over 70% in size
Npr2 selectivity – Natriuretic polypeptide receptor (hNpr2) antagonism - Subtype selectivity assay; Potency, µM (doses to about 57.6 µM), without a hit: at the highest dose activity change, negative = inhibition, most hits filed as inhibitors; HEK293 hNpr2 GloSensor cGMP luminescence, CNP-stimulated; hit rate 67% among 1,400; shares compounds with hNpr1 antagonist; note: nearly all actives have a fitted effect of over 70% in size
FLuc inh counter – Natriuretic polypeptide receptor (hNpr1) antagonism - Confirmation firefly luciferase (FLuc) inhibition counterscreen | AID 1347047, 2019 | Potency, µM (top dose mostly 57.6 µM), for the others: at the top dose activity change, negative = inhibition, usual class: inhibitors | shares compounds with hNpr1 antagonist | hit rate 0.7% among 1,400 | purified FLuc enzyme, luminescence, Km substrate; active = well fitted curve in the direction sought with a large enough effect; inconclusive = small, poorly fitted or top-dose-only effect, or another doubt; inactive = no such curve, though single readings can be large; an effect the other way counts as inactive or inconclusive; note: 0% is about no effect
GloSensor ctrl – Natriuretic polypeptide receptor (hNpr1) antagonism - Counterscreen GloSensor control cell line; Potency, µM (doses to about 57.6 µM), inactives show at the highest dose activity change, negative = inhibition, hits mostly inhibitors; AID 1347051, 2019; HEK293 GloSensor cGMP, SNP-stimulated, luminescence; shares compounds with hNpr1 antagonist; hit rate 69% among 1,400; note: % is set by controls: 0 for no effect and ±100 for the full control effect; nearly all actives have a fitted effect of over 70% in size
Numbers without * were called inactive; i = inactive; ? = inconclusive; . = no result shown; ! = repeats disagree; [ ] = dose if it differs, or a comment. Unless noted, calls come from the whole dose curve. Potency is the fitted concentration of half-maximal effect.

SMILES	hNpr1 antagonist	3T3 cytotox	HEK293 tox	Luciferase inh	Npr1 antag conf	Npr2 selectivity	FLuc inh counter	GloSensor ctrl
CN(C)C[C@H]1O[C@H](Cc2cc(-c3cccc(O)c3)on2)CC[C@@H]1O	28µM*	-9%[174 µM]	-29%[172 µM]	i	?	-19%[86.2 µM]	-16%[86.2 µM]	?
Cc1noc(C)c1[S+](=O)([O-])N1CCCC(C(=O)N2CCC(N3CCCC3=O)CC2)C1 (stereo not given)	.	-22%	-13%	.	.	.	.	.
COc1ccc(CNC(=O)C2CCCN2Cc2ccc(-c3cncnc3)cc2)cc1 (stereo not given)	.	-27%	?	.	.	.	.	.
CN(C)c1ccc(CN2CCC3(CC2)CC(=O)c2ccc(Cl)cc2O3)cc1	14%	?	?	i	.	.	.	.
CCn1nc(-c2ccc3c(c2)OCO3)nc1N(C)C	10%	0%	-4%	?	.	.	.	.
COCc1nc(-c2ccc(OC3CN(C(=O)NC(C)C)C3)cc2)no1	13µM*	-22%	?	i	24µM*	24µM*	-2%	24µM*
CNC(=O)c1nc2cccnc2n(CCc2ccccc2)c1=O	.	-10%[138 µM]	?	.	.	.	.	.
O=C(c1cc2n(n1)CC(c1ccc(Cl)cc1)OC2)N1CCN(c2ccc(Cl)cc2)CC1 (stereo not given)	13µM*	?	32µM*	i	?	?	0%	?
CCCC(C)NC(=O)C1CCCN1C(=O)c1cccc(-c2cccnc2)c1 (stereo not given)	.	-27%	-17%	.	.	.	.	.
O=C(NCc1ccccc1)c1nc2sccn2c1-c1cccc(C(F)(F)F)c1	.	-15%	-24%	.	.	.	.	.
COc1ccc(-c2noc(CC3CCN(C(=O)CCc4ccccc4)CC3)n2)cc1	13µM*	?	35µM*	i	19µM*	22µM*	0%	17µM*
CCc1ccc(C(=O)N2CCC(Cc3nc(-c4cccc(OC)c4)no3)CC2)cc1	4µM*	40µM*	22µM*	i	9.7µM*	14µM*	2%	12µM*
Cc1cc(CNC(=O)c2ccc3c(c2)n(CC2CC2)c(=O)n3C2CCCCC2)on1	5.6µM*	?	-22%	i	14µM*	4.8µM*	-2%	-6%
Cc1ccc(NC(=O)CC2CCCN(c3cnn(CC4CC4)c(=O)c3)C2)c(C)c1 (stereo not given)	6%	-11%	5%	i	.	.	.	.
COc1ccc(-c2nc(C)nc3c2CN(C(=O)c2ccccc2Cl)CC3)cc1	.	-11%	-1%	.	.	.	.	.
Cc1cccc(CC(=O)N2CCCN(c3cc(-c4ccc(Br)cc4)[nH]n3)CC2)c1	?	32µM*	?	i	?	24µM*	3%	24µM*
O=C(Nc1ccc(F)cc1)c1ccc2c(c1)OCCN(c1ccccc1)C2	32µM*	?	56µM*	i	40µM*	40µM*	-14%[86.2 µM]	40µM*
COc1cccc(CC(=O)N2CC(Oc3ccc(-c4noc(-c5ccncc5)n4)cc3)C2)c1	7.9µM*	?	13µM*	i	3.1µM*	4.3µM*	-21%	3.4µM*
N#Cc1ccc(C(=O)NC2CCN(c3cc(-c4ccc(Cl)cc4)[nH]n3)CC2)cc1	?	-20%	?	i	?	?	-2%	?
N#Cc1cccc(-c2ccnc(N[C@H]3CO[C@H]4[C@@H]3OC[C@H]4OC(=O)Nc3ccc(Oc4ccccc4)cc3)n2)c1	?	?	?	i	?	-25%	-2%	?
COCCN1C(=O)c2ccccc2C(C(=O)Nc2cccc(C)n2)C12CCCC2 (stereo not given)	-2%	-17%	?	i	.	.	.	.
N#Cc1ccc(CNC(=O)[C@@H]2Cc3nc[nH]c3CN2Cc2cc3ccccc3o2)cc1	2%[70.6 µM]	?	?	i	.	.	.	.
CCc1nc2c(c(-c3ccc(O)cc3)n1)CN(CCC(C)C)CC2	0%[70.6 µM]	?	-29%[172 µM]	i	.	.	.	.
O=C(CCc1nc2ccccc2s1)N1CCC(Cc2noc(-c3ccc(F)cc3)n2)C1 (stereo not given)	11µM*	?	40µM*	i	22µM*	22µM*	-8%	22µM*
Cn1nc(C(=O)NC2CC2)c2c1CN(C(=O)c1cccs1)C2	.	-20%	-15%	.	.	.	.	.
SMILES	hNpr1 antagonist	3T3 cytotox	HEK293 tox	Luciferase inh	Npr1 antag conf	Npr2 selectivity	FLuc inh counter	GloSensor ctrl
O=S(=O)(c1cccc(F)c1)N1CCC2(CC1)CC(Cc1nc(C3CC3)no1)CCO2 (stereo not given)	11µM*	?	45µM*	i	24µM*	24µM*	3%	22µM*
Cc1ccc(-c2cccc(CN3CCCC(NC(=O)NC4CCCC4)C3)c2)cc1Cl (stereo not given)	.	-18%	5%	.	.	.	.	.
CC1=C[C@@H](CNS(=O)(=O)c2ccc(C#N)cc2)[C@H](C(C)C)C[C@H]1Cc1nnc(-c2ccncc2)o1	-19%	?	?	i	.	.	.	.
COc1ccc(CCC(=O)N2CCC[C@H]2c2nc(-c3ccccc3Cl)no2)cc1	13µM*	?	?	i	24µM*	?	-6%	27µM*
CCCS(=O)(=O)N1CC(Oc2ccc(-c3noc(-c4cccnc4)n3)cc2)C1	14µM*	?	?	i	19µM*	17µM*	-19%	15µM*
COCCNC(=O)C1CCCN(c2ccnc3ccnn23)C1 (stereo not given)	.	-24%	-4%	.	.	.	.	.
Cc1nn2c(c1-c1ccccc1OCc1ccccc1)N(C(=O)CN1CCOCC1)CCC2	-19%	?	-5%	i	.	.	.	.
CN(C)c1ccc(C(=O)N2CCN3C(=O)c4cc(-c5ccc6c(c5)OCO6)ccc4NC(=O)[C@H]3C2)cc1	-13%	-20%	?	i	.	.	.	.
